Active and inactive are the calls of the source. How the source made its calls: active means hit-call score of the fitted dose curve at least 0.9, where 1 is the maximum; inactive means score below 0.9.

The source of these data is PubChem BioAssay (EPA / NIEHS).

Read-out in assay [1]: C-C motif chemokine 2 (Homo sapiens) (UniProt P13500)
As to the kind of experiment: BSK_KF3CT_MCP1: BioMAP Diversity Plus: KF3CT Assay for Monocyte Chemoattractant Protein 1 (MCP1/CCL2) Biomarker Activity (AID 2283073). To be noted: primary human keratinocytes with fibroblasts; actives raise or lower the signal. Summed up: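 ELISA readout of MCP-1 after 24 h chemical dosing of a human skin primary co-culture of keratinocytes and foreskin fibroblasts. Activity was fitted in both directions against DMSO.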

Read-out in assay [2]: urokinase plasminogen activator (uPA), PLAU (gene 5328)
The assay can be described thus: BSK_KF3CT_uPA: BioMAP Diversity Plus: KF3CT Assay for urokinase plasminogen activator (uPA) Biomarker Activity (AID 2283075). To be noted: primary human keratinocytes with fibroblasts; actives raise or lower the signal. In short, it runs like this: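 Primary human keratinocyte/foreskin fibroblast co-culture exposed to chemical; uPA measured by ELISA at 24 h. Bidirectional fit versus DMSO, with parallel SRB total-protein staining for cytotoxicity.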

Read-out in assay [3]: CD40, CD40 (gene 958)
The assay can be described thus: BSK_LPS_CD40: BioMAP Diversity Plus: LPS Assay for CD40 Biomarker Activity (AID 2283076). To be noted: primary human HUVEC with PBMC; actives raise or lower the signal. Summed up: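 Cells were dosed, incubated 24 h, then assayed for CD40 by ELISA. Gain or loss of signal was analysed relative to DMSO controls. The culture paired human umbilical vein endothelium with peripheral blood mononuclear cells.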

Read-out in assay [4]: E-selectin (Homo sapiens) (UniProt P16581)
As to the kind of experiment: BSK_LPS_Eselectin: BioMAP Diversity Plus: LPS Assay for Eselectin Biomarker Activity (AID 2283077). To be noted: primary human HUVEC with PBMC; actives raise or lower the signal. In short, it runs like this: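 Primary human vascular co-culture (endothelium plus PBMC) was dosed with chemical, then E-selectin quantified by ELISA at 24 h. Endpoint values derive from bidirectional curve fitting relative to DMSO.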

Read-out in assay [5]: Interleukin-8 (IL8), CXCL8 (gene 3576)
The assay can be described thus: BSK_LPS_IL8: BioMAP Diversity Plus: LPS Assay for Interleukin-8 (IL8) Biomarker Activity (AID 2283078). The following applies: primary human HUVEC with PBMC; actives raise or lower the signal. In short, it runs like this: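 Readout is IL-8 by ELISA, taken 24 h after compounds were added to LPS-stimulated endothelial/PBMC co-cultures. Both increases and decreases relative to DMSO control were scored through bidirectional fitting.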

Assay [6] can be described thus: BSK_LPS_SRB: Viability Assessment in the BioMAP Diversity Plus: LPS Assay (AID 2283079).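 Further: total protein by sulforhodamine B absorbance as a cytotoxicity measure; measured one day after compound addition.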 To be noted: primary human HUVEC with PBMC. In short, it runs like this: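 Readout is SRB absorbance at 560 nm (0.1% stain, TCA-fixed parallel cultures) as a total-protein cytotoxicity measure. Cells: primary human umbilical vein endothelium plus peripheral blood mononuclear cells, 24 h after chemical exposure; DMSO served as baseline.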

Read-out in assay [7]: Interleukin-1 alpha (IL1a), IL1A (gene 3552)
The assay can be described thus: BSK_LPS_IL1a: BioMAP Diversity Plus: LPS Assay for Interleukin-1 alpha (IL1a) Biomarker Activity (AID 2283080). To be noted: primary human HUVEC with PBMC; actives raise or lower the signal. Summed up:
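ELISA read-out of IL-1 alpha from a human primary vascular co-culture (endothelium plus PBMC) under LPS, sampled 24 hours post-dosing. Activity was fitted in both directions relative to DMSO controls.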

Read-out in assay [8]: Monocyte Chemoattractant Protein-1 (MCP1), CCL2 (gene 6347)
As to the kind of experiment: BSK_LPS_MCP1: BioMAP Diversity Plus: LPS Assay for Monocyte Chemoattractant Protein-1 (MCP1) Biomarker Activity (AID 2283081).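 On AC50: secreted MCP-1 protein quantified by ELISA in culture supernatant.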 The following applies: primary human HUVEC with PBMC; actives raise or lower the signal. Summed up: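 Human endothelial–PBMC co-cultures were dosed with chemical, then LPS-driven MCP-1 levels were quantified by ELISA at 24 h. Activity in either direction was fitted versus DMSO negative control.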

Assay [9] in a line: BSK_LPS_PGE2: BioMAP Diversity Plus: LPS Assay for Prostaglandin E2 (PGE2) Biomarker Activity (AID 2283082). The following applies: primary human HUVEC with PBMC; actives raise or lower the signal. Summed up:
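HUVEC plus PBMC co-culture stimulated with LPS; secreted PGE2 quantified by ELISA 24 h after chemical dosing. Activity fitted bidirectionally against DMSO as negative control and baseline; parallel SRB total-protein staining served as cytotoxicity check.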

Read-out in assay [10]: Macrophage colony-stimulating factor (MCSF), CSF1 (gene 1435)
As to the kind of experiment: BSK_LPS_MCSF: BioMAP Diversity Plus: LPS Assay for Macrophage colony-stimulating factor (MCSF) Biomarker Activity (AID 2283083). To be noted: primary human HUVEC with PBMC; actives raise or lower the signal. In short, it runs like this:
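ELISA readout of M-CSF after 24 h compound exposure in a human endothelial/PBMC co-culture. Activity, in either direction, is fitted relative to DMSO vehicle.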

Read-out in assay [11]: Tissue Factor, F3 (gene 2152)
As to the kind of experiment: BSK_LPS_TissueFactor: BioMAP Diversity Plus: LPS Assay for Tissue Factor Biomarker Activity (AID 2283084). To be noted: primary human HUVEC with PBMC; actives raise or lower the signal. In short, it runs like this: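 ELISA signal for cell-surface Tissue Factor (CD142) was read 24 h after compound dosing of an LPS-stimulated human endothelial–PBMC primary co-culture. Gain or loss of signal was scored relative to DMSO.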

Read-out in assay [12]: Tumor necrosis factor (Homo sapiens) (UniProt P01375)
As to the kind of experiment: BSK_LPS_TNFa: BioMAP Diversity Plus: LPS Assay for Tumour Necrosis Factor alpha (TNFa) Biomarker Activity (AID 2283085). To be noted: primary human HUVEC with PBMC; actives raise or lower the signal. In short, it runs like this: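 Human umbilical vein endothelial cells co-cultured with PBMC were exposed to test chemical and TNFa measured by ELISA 24 h after dosing. Bidirectional curve fitting was done relative to DMSO as negative control and baseline.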

Read-out in assay [13]: Vascular cell adhesion molecule 1 (VCAM1), VCAM1 (gene 7412)
As to the kind of experiment: BSK_LPS_VCAM1: BioMAP Diversity Plus: LPS Assay for Vascular cell adhesion molecule 1 (VCAM1) Biomarker Activity (AID 2283086). The following applies: primary human HUVEC with PBMC; actives raise or lower the signal. Summed up:
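Human umbilical vein endothelial cells co-cultured with peripheral blood mononuclear cells under LPS stimulation were exposed to test chemical for 24 h. VCAM-1 levels were then measured by ELISA, with bidirectional curve fitting relative to DMSO as negative control and baseline.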

Read-out in the next assay: CD38, CD38 (gene 952)
As to the kind of experiment: BSK_SAg_CD38: BioMAP Diversity Plus: SAg Assay for CD38 Biomarker Activity (AID 2283087). To be noted: primary human HUVEC with PBMC; actives raise or lower the signal. In short, it runs like this: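 Fluorescence ELISA of cell-surface CD38 served as the read-out, with either increase or decrease fitted against DMSO controls. Cells were a human umbilical vein endothelium plus PBMC co-culture under SEB/TSST-1 stimulation, measured 24 h after dosing.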

Read-out in assay [14]: CD40, CD40 (gene 958)
As to the kind of experiment: BSK_SAg_CD40: BioMAP Diversity Plus: SAg Assay for CD40 Biomarker Activity (AID 2283088). The following applies: primary human HUVEC with PBMC; actives raise or lower the signal. In short, it runs like this: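 Compounds were dosed onto a human primary endothelial–PBMC co-culture, and after 24 h CD40 was quantified by ELISA using a fluorescence signal. Activity in either direction was fitted relative to DMSO.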

Read-out in the next assay: CD69, CD69 (gene 969)
The assay can be described thus: BSK_SAg_CD69: BioMAP Diversity Plus: SAg Assay for CD69 Biomarker Activity (AID 2283089).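 On AC50: cell surface CD69 protein quantified by ELISA with fluorescence detection.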 The following applies: primary human HUVEC with PBMC; actives raise or lower the signal. In short, it runs like this:
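HUVEC co-cultured with PBMC were dosed with chemical, and CD69 was measured by ELISA with fluorescence read-out 24 h later. Bidirectional curve fitting used DMSO as negative control and activity baseline.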

Read-out in assay [15]: Monocyte Chemoattractant Protein-1 (MCP1), CCL2 (gene 6347)
The assay can be described thus: BSK_SAg_MCP1: BioMAP Diversity Plus: SAg Assay for Monocyte Chemoattractant Protein-1 (MCP1) Biomarker Activity (AID 2283090). To be noted: primary human HUVEC with PBMC; actives raise or lower the signal. Summed up: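 MCP-1 levels in the endothelial–PBMC SAg co-culture were quantified by ELISA at 24 h post-dosing; both increases and decreases versus DMSO scored. Cytotoxicity monitored by SRB total protein in parallel cultures.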

Read-out in assay [16]: E-selectin (Homo sapiens) (UniProt P16581)
The assay can be described thus: BSK_SAg_Eselectin: BioMAP Diversity Plus: SAg Assay for Eselectin Biomarker Activity (AID 2283091). The following applies: primary human HUVEC with PBMC; actives raise or lower the signal. Summed up: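 Co-culture: HUVEC + PBMC. Dose compound; 24 h. ELISA for E-selectin. Bidirectional fit vs DMSO.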

Read-out in assay [17]: Monokine induced gamma interferon (MIG), CXCL9 (gene 4283)
As to the kind of experiment: BSK_SAg_MIG: BioMAP Diversity Plus: SAg Assay for Monokine induced gamma interferon (MIG) Biomarker Activity (AID 2283092). The following applies: primary human HUVEC with PBMC; actives raise or lower the signal. In short, it runs like this: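 HUVEC plus human PBMC co-culture, chemicals dosed and MIG (CXCL9) quantified by ELISA at 24 h. Bidirectional curve fitting against DMSO as negative control and baseline, so both gain and loss of signal count as activity.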

Read-out in assay [18]: Matrix Metallopeptidase 9 (MMP9), MMP9 (gene 4318)
The assay can be described thus: BSK_KF3CT_MMP9: BioMAP Diversity Plus: KF3CT Assay for Matrix Metallopeptidase 9 (MMP9) Biomarker Activity (AID 2283074). The following applies: primary human keratinocytes with fibroblasts; actives raise or lower the signal. In short, it runs like this: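 Human keratinocyte and foreskin fibroblast co-culture exposed to chemicals for 24 h; MMP9 biomarker measured by ELISA, bidirectional fitting relative to DMSO; cytotoxicity tracked by SRB total protein staining in parallel cultures.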

Chain of Tumor necrosis factor (Homo sapiens) (P01375 whole entry, looked up): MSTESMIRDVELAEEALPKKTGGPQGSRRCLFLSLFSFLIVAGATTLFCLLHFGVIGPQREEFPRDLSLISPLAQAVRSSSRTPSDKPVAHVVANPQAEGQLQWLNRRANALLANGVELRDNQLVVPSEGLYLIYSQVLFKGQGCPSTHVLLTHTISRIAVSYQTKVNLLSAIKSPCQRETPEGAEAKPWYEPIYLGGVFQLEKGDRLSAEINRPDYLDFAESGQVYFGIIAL
Chain of E-selectin (Homo sapiens) (P16581 whole entry, looked up): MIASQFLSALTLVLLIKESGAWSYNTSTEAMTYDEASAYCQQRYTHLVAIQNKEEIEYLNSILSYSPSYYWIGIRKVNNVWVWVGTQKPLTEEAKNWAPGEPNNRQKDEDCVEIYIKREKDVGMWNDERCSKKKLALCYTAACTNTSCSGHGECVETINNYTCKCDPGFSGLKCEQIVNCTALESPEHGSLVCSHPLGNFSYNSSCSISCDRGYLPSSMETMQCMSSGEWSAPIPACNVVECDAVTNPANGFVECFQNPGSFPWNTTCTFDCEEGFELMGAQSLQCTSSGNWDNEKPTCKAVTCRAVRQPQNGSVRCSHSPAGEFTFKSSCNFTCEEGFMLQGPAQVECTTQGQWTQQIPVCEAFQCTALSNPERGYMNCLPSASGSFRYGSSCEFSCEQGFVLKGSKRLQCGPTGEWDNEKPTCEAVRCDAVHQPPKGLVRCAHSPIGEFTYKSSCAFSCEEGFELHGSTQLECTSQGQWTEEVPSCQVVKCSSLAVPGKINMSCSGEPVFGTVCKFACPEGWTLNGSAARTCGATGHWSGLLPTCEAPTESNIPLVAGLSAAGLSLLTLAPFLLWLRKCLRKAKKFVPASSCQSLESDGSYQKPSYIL

Take `N#CCCC(Br)(C#N)CBr` (centres undefined): the AC50 in assay [1] was 20 µM (active); in [2], 23.9 µM (active); with CD40, CD40 (gene 958) [3] it was 8.78 µM (active); in assay [4], 20 µM (active); in [5] it was 26.7 µM (active); in [6], 20 µM (active). In addition, the half-maximal activity concentration (AC50) in assay [7] was 11.7 µM (active); in [8], 11 µM (active); in assay [10], 10.6 µM (active); in [11] it was 21.4 µM (active); in assay [12], 13 µM (active); in [13] it was 9.05 µM (active). The AC50 with CD38, CD38 (gene 952) is 10.2 µM (active); in the assay with CD40, CD40 (gene 958) [14] it was 11.2 µM (active); in the assay with CD69, CD69 (gene 969), 17 µM (active); in assay [15], 20 µM (active); in assay [16] it was 20 µM (active); in assay [17], 30 µM (active). Further, the outcome in assay [9] was inactive.
`CCOC(=O)C(SP(=S)(OC)OC)c1ccccc1` (centres undefined): the outcome in [1] was “inactive”; in assay [18], “inactive”; in assay [2] it was “inactive”; in the assay with CD40, CD40 (gene 958) [3], “inactive”; in assay [4] it was “inactive”; in assay [5] it was “inactive”. Moreover, the outcome in [6], in [7], in assay [8], in [9], in assay [10] and in [11] was inactive. In addition, the outcome in assay [12] is “inactive”; with CD40, CD40 (gene 958) [14] it was “inactive”; in assay [15], “inactive”; in [16], “inactive”; in assay [17], “inactive”. For the same compound, the AC50 in [13] was 14.6 µM (active); in the assay with CD38, CD38 (gene 952), 20 µM (active); in the assay with CD69, CD69 (gene 969), 20 µM (active).
`CCOP(=S)(OCC)SCS(=O)(=O)C(C)(C)C`: the outcome was “inactive” in [1]; “inactive” in assay [18]; “inactive” in assay [2]; “inactive” in the assay with CD40, CD40 (gene 958) [3]; “inactive” in assay [4]; “inactive” in [5]. Besides, the outcome in [6], in assay [7], in assay [8], in [9], in [10] and in assay [11] was inactive. In addition, the outcome in assay [12] was “inactive”; in [13], “inactive”; in the assay with CD38, CD38 (gene 952), “inactive”; with CD40, CD40 (gene 958) [14] it was “inactive”; with CD69, CD69 (gene 969), “inactive”; in assay [15], “inactive”. Besides, the result in assay [16] and in [17] was inactive.

What is called AC50 is the concentration giving half of the maximal activity seen.
